The source of these data is ChEMBL document CHEMBL3433997, “St. Jude Leishmania screening dataset” (2016).

SMILES strings stand for the structures.

What all share (format): functional
Test [1] has as its target Solute carrier family 2, facilitated glucose transporter member 1 (Homo sapiens) (UniProt P11166). As to the kind of experiment: ST_JUDE_LEISH: Cytotoxicity at 2uM final concentration against transgenic Leishmania Mexicana promastigotes LmGLUT1 that are glucose transport deficient and complemented with the human glucose transporter GLUT1. Activity is measured by DNA content using SYBR green in vitro.

For test [2], the target named is Hexose transporter 1 (Plasmodium falciparum) (UniProt O97467). Briefly: ST_JUDE_LEISH: Cytotoxicity at 2uM final concentration against transgenic Leishmania Mexicana promastigotes LmPfHT that are glucose transport deficient and complemented with the Plasmodium falciparum hexose transporter. Activity is measured by DNA content using SYBR green in vitro.
Test [3] addresses Glucose transporter (Leishmania mexicana) (UniProt O61059). As to the kind of experiment: ST_JUDE_LEISH: Cytotoxicity at 2uM final concentration against transgenic Leishmania Mexicana promastigotes LmGT2 that are glucose transport deficient and complemented with the L. Mexicana glucose transporter 2. Activity is measured by DNA content using SYBR green in vitro.

Solute carrier family 2, facilitated glucose transporter member 1 (Homo sapiens), sequence (P11166 whole entry): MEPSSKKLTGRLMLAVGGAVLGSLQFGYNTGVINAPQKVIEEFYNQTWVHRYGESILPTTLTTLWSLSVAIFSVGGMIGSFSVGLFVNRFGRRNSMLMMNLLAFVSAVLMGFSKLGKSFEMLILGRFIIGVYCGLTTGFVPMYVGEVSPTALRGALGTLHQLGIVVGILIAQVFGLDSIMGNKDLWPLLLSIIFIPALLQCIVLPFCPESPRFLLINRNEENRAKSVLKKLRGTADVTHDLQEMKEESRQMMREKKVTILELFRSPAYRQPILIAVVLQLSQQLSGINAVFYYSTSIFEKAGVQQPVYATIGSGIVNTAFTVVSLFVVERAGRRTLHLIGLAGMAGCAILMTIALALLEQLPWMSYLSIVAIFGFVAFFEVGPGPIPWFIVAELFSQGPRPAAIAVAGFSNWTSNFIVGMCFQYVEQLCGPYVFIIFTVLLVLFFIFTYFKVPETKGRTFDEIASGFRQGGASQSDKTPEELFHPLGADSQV

As for `Cc1noc(C)c1-c1ccc2c(Nc3ccccc3C(C)(C)C)c(C(=O)NCc3ccccc3)cnc2c1`, the results for the inhibition in test [1], in test [2] and in test [3] were 6.6%, 7.11% and 3.62%, respectively.
In the same order, the values of `CCC(C)(C)c1ccc(OCCCC(=O)Nc2ccc(Cl)c([N+](=O)[O-])c2)c(C(C)(C)CC)c1` are 0.37%, 0.79% and 1.34%.
On to `CC(C)CCN1CCC(Oc2ccc(NC(=O)c3cccs3)cc2Cl)CC1`, for which the results for the inhibition in test [1], in test [2] and in test [3] were 0.82%, 4.49% and 3.68%, respectively.
Regarding `COc1ccc2cc(C=NNc3nc4ccccc4[nH]3)c(Cl)nc2c1`, the values for the inhibition in test [1], in test [2] and in test [3] were -0.3%, 0.04% and 1.79%, respectively.
On to `COc1cc2nc(NCCn3cccn3)nc(NCCc3ccccc3)c2cc1OC`, for which the inhibition in test [1] was determined as 7.22%; in test [2], 3.02%; in test [3], 6.96%.
For `O=C(Nc1ccc(Oc2ccccc2)cc1)N1CCC(CCN2CCC(c3c[nH]c4ccccc34)CC2)CC1` the same measures were 4.42%, 2.98% and 5.21%.
For `Oc1ccc2nc(NCCCc3ccccc3)nc(NCCc3ccccc3)c2c1` the same measures were 3.71%, 4.97% and -0.15%.
In the case of `O=C(NC1CCCCC1)c1ccc(O)c(-c2cccc(C(F)(F)F)c2)c1`, the inhibition in test [1] turned out to be 2.06%; in test [2], 2%; in test [3], 1.27%.
For `O=C(/C=C/c1ccc(Cl)c(Cl)c1)NCCCCCN1CCC(NC(=O)c2ccc(F)c(F)c2)CC1` the same measures were 3.18%, 5.17% and 6.18%.
For the compound `CC(C)(C)C(=O)N1CCN(c2ccc([N+](=O)[O-])c(NC3CC3)c2)CC1`, the inhibition in test [1] is 2.03%; in test [2] it was 2.58%; in test [3], 2.27%.
Consider `CCNc1cc(C)nc(Nc2ccc(NC(=O)c3cccs3)cc2)n1`, for which the inhibition came out at 4.59% in test [1], 5.9% in test [2] and 1.85% in test [3].
For the compound `O=C(Nc1ccc2ccccc2c1)N(CCCn1ccnc1)Cc1csc(-c2ccc(CNCc3ccccc3)cc2)n1`, the figures for the inhibition in test [1], in test [2] and in test [3] were -0.95%, 0.41% and 1.63%, respectively.
For `CNc1c2c(nc3ccc(NC(=O)CCCCCCc4ccccc4)cc13)CCCC2` the same measures were 5.72%, 8.7% and 4.32%.
Turning to `Cc1ccc(C(=O)Nc2cccc([N+](=O)[O-])c2)cc1S(=O)(=O)N1CC(C)CC(C)C1` (stereo not drawn), the inhibition in test [1] was determined as 6.34%; in test [2] it was 5.86%; in test [3], 0.08%.
In the same order, the values of `O=C(NC1CCCCC1)C1CCCN(C(=O)c2ccc(O)c(-c3ccc(Cl)c(Cl)c3)c2)C1` (stereo not drawn) are 0.15%, 1.83% and -0.03%.
With `Cc1cc(Cl)c(Cl)cc1NC(=O)Nc1cccc(C(F)(F)F)c1`, the inhibition was 1.27% in test [1], -0.59% in test [2] and -0.28% in test [3].
For `COc1ccc2nccc(N3CCC(O)(CCNCc4ccc5c(n4)NC(=O)CO5)CC3)c2n1` the same measures were 2.27%, 3.33% and 2.81%.
On to `O=C(NC1CC1)c1ccc(N2CCOc3ccc(Cl)cc32)s1`, for which the inhibition in test [1] turned out to be 2.19%; in test [2] it was 1%; in test [3], 1.54%.
In the same order, the values of `c1cc(CNC2CCCC2)cc(-c2ccc(CNc3ccc4ncccc4c3)cc2)c1` are -0.78%, 0.28% and -2.51%.
For `COc1ccc2c(N/N=C/c3ccc([N+](=O)[O-])cc3)ccnc2c1` the same measures were 6.14%, 4.33% and 2.7%.
For `CCCCN1CCN(Cc2cccc(NC(=O)c3ccc(Cl)c(Cl)c3)c2)CC1` the same measures were 13.4%, 10.1% and 10.5%.
Regarding `NCc1ccc(-c2cccc(CNC3CCN(Cc4ccccc4)CC3)c2)cc1`, the inhibition in test [1] worked out at 5.2%; in test [2], 5.95%; in test [3], 3.72%.
With `Cc1ccc(CNC(=O)[C@H](Cc2ccccc2)Nc2cc(C)nc(Nc3ccccc3)n2)cc1`, the inhibition came out at 7.2% in test [1], 6.84% in test [2] and 4.59% in test [3].
On to `CCc1c(C)nc(-n2nc(C)cc2NC(=O)C(CC)c2ccccc2)[nH]c1=O` (stereo not drawn), for which the inhibition in test [1] was 18.6%; in test [2], 7.02%; in test [3], -2.05%.
For `Fc1cc(Cl)ccc1Nc1ccnc(Nc2ccc3cn[nH]c3c2)n1` the same measures were 12.7%, 10.7% and 5.1%.
In the same order, the values of `O=C(CSc1nnc(O)n1Cc1ccccc1)Nc1ccccc1-c1ccccc1` are 5.26%, 6.12% and 5.02%.
In the same order, the values of `CS(=O)(=O)Nc1ccc2c(C3CCN(CCC4CCN(C(=O)/C=C/c5ccc(Cl)c(Cl)c5)CC4)CC3)c[nH]c2c1` are 4.12%, 3.65% and 4.12%.
On to `CCCCCC(C)C(C)c1cc(O)c2c(c1)OC(C)(C)CC2(O)c1ccccn1` (stereo not drawn), for which the results for the inhibition in test [1], in test [2] and in test [3] were 1.35%, 2.79% and 3.05%, respectively.
In the same order, the values of `COc1cccc(CNC[C@@H](O)[C@H](Cc2ccccc2)NC(=O)c2cc3c4c(c2)c(C(C)C)cn4CCS(=O)(=O)N3C)c1` are 8.36%, 8.07% and 8.04%.
In the same order, the values of `O=C(/C=C/c1ccc(Cl)c(Cl)c1)NCCCCCN1CCN(C(=O)Nc2ccc(Cl)c(C(F)(F)F)c2)CC1` are 2.17%, 0.61% and -1.28%.
In the same order, the values of `CC(=O)OCCN1C(=O)c2ccc3c4c(ccc(c24)C1=O)C(=O)N(CCOC(C)=O)C3=O` are 3.05%, 2.04% and 0.78%.
Consider `Nc1nc(-c2ccccn2)nc(-n2nc(-c3cccc(C(F)(F)F)c3)cc2N)n1`, for which the inhibition in test [1] came out at 3.56%; in test [2], 2.31%; in test [3], 1.29%.
For `Clc1ccc(Cc2nc3ccccc3[nH]2)cc1Cl` the same measures were 4.81%, 4.08% and 4.23%.
For `CCSc1nc2sc3c(c2c(=O)n1-c1ccccc1)CCN(C)C3` the same measures were 0.1%, 0.76% and -0.96%.
For `O=C(NCCNc1ccnc(Nc2ccc(F)cc2)n1)Nc1ccccc1F` the same measures were 2.71%, 1.86% and -2.84%.
Take `CC1(C)NC(N)=NC(=N)N1OCOc1ccc(Cl)cc1`: the inhibition was found to be 3.62% in test [1], 1.85% in test [2] and 4.23% in test [3].

A word on the inhibition: it is the change of the read-out against control, counted positive when it falls.
